Data from PubChem BioAssay (Tox21).
Unmarked numbers belong to inactive results. Inconclusive results are not listed. Where a call stands in place of a potency, no number is given. The source made the active and inactive calls. Unless noted, calls follow the shape of the dose curve; as a rule, active = well fitted curve in the direction sought with a large enough effect in the repeat runs; inconclusive = weak or mixed curves; inactive = no such curve, though single readings can be large; an effect the other way counts as inactive or inconclusive.

Tests used:
Aromatase (Homo sapiens) = Aromatase (Homo sapiens) (UniProt P11511); assay: qHTS assay to identify aromatase inhibitors (AID 743083); settings: MCF-7 aro ERE, testosterone-driven ERE luciferase, 24 h; series mostly up to 70.3 µM; also: nearly all actives have a fitted effect of over 55% in size; also: potency is read from the fitted curve at half-maximal effect
[1] = biological target: Aryl hydrocarbon receptor (Homo sapiens) (UniProt P35869); assay: qHTS assay to identify small molecule that activate the aryl hydrocarbon receptor (AhR) signaling pathway (AID 743085); settings: HepG2 AhR-luc (HG2L7.5c1), luciferase, 24 h; series mostly up to 70.3 µM; also: nearly all actives have a fitted effect of over 15% in size; also: potency is read from the fitted curve at half-maximal effect
Procedure, shortened: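 Luminescence read-out: ONE-Glo reagent, 30 min at room temperature, in HG2L7.5c1 HepG2 reporter cells treated 24 h at 37C. Viability was measured beforehand by CellTiter-Fluor fluorescence after 30 min at 37C.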

[2] = biological target: Acetylcholinesterase (Homo sapiens) (UniProt P22303); assay: Acetylcholinesterase (AChE) small molecule antagonists: colormetric cell-based qHTS assay (AID 1347395; calls by dose curve; also: nearly all actives have a fitted effect of over 30% in size; also: potency is read from the fitted curve at half-maximal effect); settings: SH-SY5Y cells AChE activity, colorimetric (Ellman); series mostly up to 115 µM
Procedure, shortened: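 SH-SY5Y cells; cpd 30 min 37 C; + DTNB/acetylthiocholine, 90 min 37 C; colorimetric thiocholine read; qHTS.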

[3] = biological target: Acetylcholinesterase (Homo sapiens) (UniProt P22303); assay: Acetylcholinesterase (AChE) small molecule antagonists: enzyme-based qHTS assay (AID 1347397; calls by dose curve; also: nearly all actives have a fitted effect of over 55% in size); settings: Potency: AChE enzyme activity inhibition; outcome: AChE enzyme activity inhibition; series mostly up to 115 µM
Procedure, shortened: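 Colorimetric DTNB readout of acetylthiocholine hydrolysis, 10 min at room temperature, after 30 min room-temperature exposure of 50 mU/mL recombinant human enzyme to compound; DMSO vehicle control.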

[4] = biological target: Acetylcholinesterase (Homo sapiens) (UniProt P22303); assay: Acetylcholinesterase (AChE) small molecule antagonists: fluorescence cell-based qHTS assay (AID 1347398; calls by dose curve; also: nearly all actives have a fitted effect of over 50% in size); settings: SH-SY5Y cells; Potency: AChE activity; outcome: AChE activity; series mostly up to 115 µM
Procedure, shortened: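 Cellular AChE activity read as thiocholine from acetylthiocholine hydrolysis, detected by Thiolite Green fluorescence at 490/520 nm after 40 min at room temperature. Compounds were pre-incubated 30 min at 37 C on adherent SH-SY5Y cells.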

[5] = qHTS assay for small molecules that induce genotoxicity in human embryonic kidney cells expressing luciferase-tagged ATAD5 (AID 651632); settings: HEK293T ATAD5-luciferase induction, 16 h; series mostly up to 83.3 µM; also: nearly all actives have a fitted effect of over 15% in size
Procedure, shortened: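 Test compounds were delivered by pin tool onto HEK293T reporter cells (2,000/well) expressing ATAD5 fused to luciferase. After 16 hr at 37C, 5% CO2, Amplite was added for 30 min at room temperature and luminescence was measured.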

[6] = qHTS assay for small molecule agonists of the p53 signaling pathway - cell viability (AID 651633; calls by dose curve; also: nearly all actives have a fitted effect of over 30% in size; also: potency is read from the fitted curve at half-maximal effect); settings: p53RE-bla HCT-116 viability, ATP luminescence, 16 h; series mostly up to 83.3 µM
Procedure, shortened: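 Viability counter-read: CellTiter-Glo luminescence (30 min, room temperature) in the same p53RE-bla plates. These plates had been exposed to compounds for 16 h at 37 C.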

[7] = qHTS assay for small molecules that induce genotoxicity in human embryonic kidney cells expressing luciferase-tagged ATAD5 - cell viability (AID 651634; calls by dose curve; also: nearly all actives have a fitted effect of over 25% in size; also: potency is read from the fitted curve at half-maximal effect); settings: HEK293T ATAD5-luc cells viability, CellTiter-Fluor, 15.5 h; series mostly up to 83.3 µM
Procedure, shortened: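 Quantitative high-throughput format. HEK293T cells expressing ATAD5 fused to luciferase were plated at 2,000 cells/well and treated 15.5 hr with compound versus DMSO. Viability was determined by fluorescent live-cell protease substrate, 30 min at 37C.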

[8] = qHTS assay for small molecule disruptors of the mitochondrial membrane potential - cell viability (AID 720634; calls by dose curve;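 also: human HepG2 liver cancer cells; nearly all actives have a fitted effect of over 20% in size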); settings: HepG2 viability, ATP luminescence (CellTiter-Glo), 1 h; series mostly up to 83.2 µM
Procedure, shortened: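 Same-well counter-screen: following the MMP dye addition, CellTiter-Glo was added to 1 hr compound-treated HepG2 cells and luminescence read after 30 min at room temperature.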

[9] = qHTS assay to test for compound auto fluorescence at 590 nm (red) in HepG2 cells (AID 720674); settings: HepG2 autofluorescence, red 540/590 nm, 1 h; series mostly up to 46 µM
Procedure, shortened: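 Red autofluorescence (Ex/Em 540/590 nm, Rose Bengal sodium equivalents) was measured in HepG2 cells, 2,000 per well in MEM plus 10% FBS, plated overnight at 37 C. Readings were taken 1 hr after adding 23 nL compound or DMSO, at 37 C and 5% CO2.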

[10] = qHTS assay to test for compound auto fluorescence at 460 nm (blue) in HEK293 cells (AID 720678); settings: blue autofluorescence 405/460 nm; series mostly up to 46 µM
Procedure, shortened: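 Triamterene serves as the blue fluorophore standard. Compound signal at 405/460 nm is read in HEK293 wells (2,000 cells, 10% dialyzed FBS) after overnight treatment at 37C.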

[11] = qHTS assay to test for compound auto fluorescence at 590 nm (red) in HEK293 cells (AID 720679); settings: red autofluorescence 540/590 nm; series mostly up to 46 µM
Procedure, shortened: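 We plated HEK293 cells in 10% dialyzed FBS medium, let them adhere for 4-5 hr, then added 23 nL compound. Overnight at 37C and 5% CO2 preceded fluorescence measurement at 540/590nm.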

[12] = qHTS assay to test for compound auto fluorescence at 535 nm (green) in HEK293 cells (AID 720680); settings: green autofluorescence 485/535 nm; series mostly up to 46 µM
[13] = qHTS assay to test for compound auto fluorescence at 535 nm (green) in HEK293 cell free culture (AID 720682); settings: cell-free medium, green autofluorescence 485/535 nm; series mostly up to 46 µM
Procedure, shortened: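 Cell-free medium (DMEM, 10% FBS) receives compound or DMSO by pintool. Plate read directly at Ex 485/Em 535 nm. Signal converted to fluorescein equivalency.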

[14] = qHTS assay to test for compound auto fluorescence at 590 nm (red) in HEK293 cell free culture (AID 720683); settings: cell-free medium autofluorescence, Ex540/Em590 red; series mostly up to 46 µM
Procedure, shortened: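 Red-channel autofluorescence of compounds in culture medium (DMEM, 10% FBS), no cells, measured at 540/590 nm. Rose Bengal sodium is the reference fluorophore for equivalence.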

[15] = qHTS assay to test for compound auto fluorescence at 590 nm (red) in HepG2 cell free culture (AID 720684); settings: cell-free medium autofluorescence, red 540/590 nm; series mostly up to 46 µM
Procedure, shortened: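 Cell-free; medium MEM + 10% FBS; compound or DMSO added by pintool; read Ex 540/Em 590 nm; Rose Bengal sodium as red reference fluorophore.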

[16] = qHTS assay to test for compound auto fluorescence at 460 nm (blue) in HepG2 cell free culture (AID 720685); settings: Cell-free culture medium, blue autofluorescence 405/460 nm; series mostly up to 46 µM
Procedure, shortened: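 Cell-free plates of MEM plus 10% FBS received 23 nL compound or DMSO vehicle; blue-channel (405/460 nm) intensity scored against triamterene as reference fluorophore.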

[17] = qHTS assay to test for compound auto fluorescence at 460 nm (blue) in HepG2 cells (AID 720687); settings: autofluorescence 405/460 nm, 1 h; series mostly up to 46 µM
Procedure, shortened: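 Blue-channel autofluorescence (Ex/Em 405/460 nm, triamterene-equivalent) was measured after 1 hr compound exposure at 37 C, 5% CO2. Cells were HepG2, plated overnight at 37 C in MEM plus 10% FBS.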

[18] = qHTS assay to identify aromatase inhibitors - cell viability counter screen (AID 743084); settings: MCF-7 aro ERE viability, CellTiter-Fluor, 24 h; series mostly up to 70.3 µM;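 also: cells stimulated with testosterone during compound exposure; nearly all actives have a fitted effect of over 55% in size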; also: potency is read from the fitted curve at half-maximal effect
[19] = qHTS assay to identify small molecule antagonists of the estrogen receptor alpha (ER-alpha) signaling pathway using the BG1 cell line - cell viability counter screen (AID 743081); settings: BG1Luc4E2 viability, CellTiter-Fluor, 22 h; series mostly up to 70.3 µM;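 also: compound given together with 17beta-estradiol as the ER stimulus; nearly all actives have a fitted effect of over 45% in size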

Aromatase (Homo sapiens), sequence (P11511 whole entry, looked up): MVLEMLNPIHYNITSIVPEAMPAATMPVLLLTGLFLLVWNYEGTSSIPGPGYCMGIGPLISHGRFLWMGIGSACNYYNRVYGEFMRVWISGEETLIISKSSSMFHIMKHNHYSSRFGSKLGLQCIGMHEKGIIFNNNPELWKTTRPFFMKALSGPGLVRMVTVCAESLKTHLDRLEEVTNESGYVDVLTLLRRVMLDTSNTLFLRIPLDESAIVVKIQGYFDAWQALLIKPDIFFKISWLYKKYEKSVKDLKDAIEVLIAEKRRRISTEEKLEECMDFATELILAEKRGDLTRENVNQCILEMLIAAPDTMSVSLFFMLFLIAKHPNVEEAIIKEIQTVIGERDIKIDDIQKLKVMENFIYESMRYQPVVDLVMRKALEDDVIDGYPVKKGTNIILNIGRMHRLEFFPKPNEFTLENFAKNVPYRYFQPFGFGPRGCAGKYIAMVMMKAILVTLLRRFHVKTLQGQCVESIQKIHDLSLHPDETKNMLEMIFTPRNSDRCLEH
Acetylcholinesterase (Homo sapiens), sequence (P22303 whole entry, looked up): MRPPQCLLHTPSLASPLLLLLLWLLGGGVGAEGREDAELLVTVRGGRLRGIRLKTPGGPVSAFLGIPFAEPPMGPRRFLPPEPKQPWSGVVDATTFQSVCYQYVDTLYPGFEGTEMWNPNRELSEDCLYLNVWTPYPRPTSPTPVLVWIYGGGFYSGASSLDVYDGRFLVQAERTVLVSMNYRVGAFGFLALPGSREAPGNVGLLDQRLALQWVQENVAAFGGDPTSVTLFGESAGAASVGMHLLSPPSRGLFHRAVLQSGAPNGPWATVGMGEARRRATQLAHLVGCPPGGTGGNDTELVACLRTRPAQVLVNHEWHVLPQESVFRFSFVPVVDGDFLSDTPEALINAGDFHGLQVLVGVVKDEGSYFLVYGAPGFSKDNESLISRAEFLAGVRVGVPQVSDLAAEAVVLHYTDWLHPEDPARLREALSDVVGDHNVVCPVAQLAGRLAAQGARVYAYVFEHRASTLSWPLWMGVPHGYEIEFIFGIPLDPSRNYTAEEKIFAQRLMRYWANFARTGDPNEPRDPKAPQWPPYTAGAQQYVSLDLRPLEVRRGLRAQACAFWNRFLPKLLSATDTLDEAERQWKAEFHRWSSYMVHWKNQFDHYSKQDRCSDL
Aryl hydrocarbon receptor (Homo sapiens), sequence (P35869 whole entry, looked up): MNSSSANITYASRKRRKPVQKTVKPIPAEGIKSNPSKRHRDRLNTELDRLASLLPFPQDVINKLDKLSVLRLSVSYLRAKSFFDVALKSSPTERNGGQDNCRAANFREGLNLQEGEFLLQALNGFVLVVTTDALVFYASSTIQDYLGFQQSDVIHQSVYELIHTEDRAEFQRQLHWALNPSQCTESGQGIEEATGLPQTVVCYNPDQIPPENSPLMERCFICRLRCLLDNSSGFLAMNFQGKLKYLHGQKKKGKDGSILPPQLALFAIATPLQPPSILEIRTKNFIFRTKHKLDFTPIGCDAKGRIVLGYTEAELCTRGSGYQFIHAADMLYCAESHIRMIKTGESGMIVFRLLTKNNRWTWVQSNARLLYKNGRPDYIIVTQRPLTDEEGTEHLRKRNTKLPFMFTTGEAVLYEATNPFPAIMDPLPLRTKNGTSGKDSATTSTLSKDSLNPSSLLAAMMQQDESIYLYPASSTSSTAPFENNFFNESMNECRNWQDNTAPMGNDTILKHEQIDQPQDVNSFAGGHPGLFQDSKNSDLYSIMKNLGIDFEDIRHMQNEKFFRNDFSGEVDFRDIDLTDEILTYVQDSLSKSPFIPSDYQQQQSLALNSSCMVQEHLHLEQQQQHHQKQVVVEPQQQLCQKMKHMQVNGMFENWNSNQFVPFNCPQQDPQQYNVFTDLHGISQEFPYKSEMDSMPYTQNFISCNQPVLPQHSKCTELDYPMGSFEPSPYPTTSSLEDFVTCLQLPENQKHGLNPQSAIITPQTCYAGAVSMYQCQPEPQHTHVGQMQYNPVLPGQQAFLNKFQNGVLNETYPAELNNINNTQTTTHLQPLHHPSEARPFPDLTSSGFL

Structure (SMILES) | Potency (Aromatase (Homo sapiens)) | Potency [1] | Potency [2] | Potency [3] | Potency [4] | Potency [5] | Potency [6] | Potency [7] | Potency [8] | outcome [9] | Potency [10] | outcome [11] | Potency [12] | Potency [13] | outcome [14] | outcome [15] | Potency [16] | Potency [17] | Potency [18] | Potency [19]
Clc1ccc(Cl)c(Cl)c1Cl | inactive | inactive | inactive | inactive | inactive |  |  |  |  |  |  |  |  |  |  |  |  |  |  | 
C=CCOc1c(Br)cc(C(C)(C)c2cc(Br)c(OCC=C)c(Br)c2)cc1Br |  | inactive | inactive | inactive | inactive |  |  |  |  |  |  |  |  |  |  |  |  |  |  | 
CNC(C)CC1CCCCC1 (centres undefined) | inactive | inactive |  |  |  | inactive | inactive | inactive | inactive | inactive | inactive | inactive | inactive | inactive | inactive | inactive | inactive | inactive | inactive | 
CCN(CC)/[N+]([O-])=N/O | inactive | inactive |  |  |  |  | inactive |  | inactive | inactive | inactive | inactive | inactive | inactive | inactive | inactive | inactive | inactive | inactive | inactive
C[N+]1(C)[C@@H]2CC[C@H]1CC(OC(=O)c1c[nH]c3ccccc13)C2 (some centres undefined) | inactive |  |  |  |  | inactive | inactive | inactive | inactive | inactive | inactive | inactive | inactive | inactive | inactive | inactive | inactive | inactive | inactive | inactive
CO[C@H]1[C@@H](O)C[C@H](O[C@H]2[C@@H](O)C[C@H](O[C@H]3[C@@H](O)C[C@H](O[C@H]4CC[C@@]5(C)[C@H](CC[C@@H]6[C@@H]5C[C@@H](O)[C@]5(C)[C@@H](C7=CC(=O)OC7)CC[C@]65O)C4)O[C@@H]3C)O[C@@H]2C)O[C@@H]1C | inactive | inactive |  |  |  | inactive | 0.0841 µM (active) | 0.0944 µM (active) | inactive | inactive | inactive | inactive | inactive | inactive | inactive | inactive | inactive | inactive | inactive | inactive
CCCCCc1cc(O)c2c(c1)OC(C)(C)c1ccc(C)cc1-2 | 13.3 µM (active) |  |  |  |  | inactive | 11.9 µM (active) | 23.7 µM (active) |  | inactive | inactive | inactive | inactive | inactive | inactive | inactive | inactive | inactive |  | 
Brc1ccc(Oc2ccc(Br)cc2)cc1 |  |  | inactive | inactive | inactive |  |  |  |  |  |  |  |  |  |  |  |  |  |  | 
Clc1cc(Cl)c(Cl)cc1Cl | inactive | inactive | inactive | inactive | inactive |  |  |  |  |  |  |  |  |  |  |  |  |  |  | 
N#CCCNCCC#N | inactive | inactive | inactive | inactive | inactive |  |  |  |  |  |  |  |  |  |  |  |  |  |  | 
CC1(C)C(C=C(Cl)Cl)C1C(=O)OCc1cccc(Oc2ccccc2)c1 (centres undefined) | inactive | inactive | inactive | inactive | inactive |  |  |  |  |  |  |  |  |  |  |  |  |  |  | 
O=C(Cl)c1cccc(C(=O)Cl)c1 | inactive | inactive | inactive | inactive | inactive |  |  |  |  |  |  |  |  |  |  |  |  |  |  | 
CC(=O)OCC(=O)[C@H]1CC[C@H]2[C@@H]3CC[C@H]4C[C@H](O)CC[C@]4(C)[C@H]3C(=O)C[C@]12C | inactive | inactive |  |  |  | inactive | inactive | inactive | inactive | inactive | inactive | inactive | inactive | inactive | inactive | inactive | inactive | inactive | inactive | inactive
C[N+](C)(C)CCCCCCCCCC[N+](C)(C)C | inactive | inactive | 15.5 µM (active) |  |  |  |  |  |  |  |  |  |  |  |  |  |  |  |  | 
COc1ccc2c(c1)C13CCCC[C@@H]1C(C2)N(C)CC3 (some centres undefined) | inactive | inactive |  |  |  | inactive | inactive | inactive | inactive | inactive | inactive |  | inactive | inactive | inactive | inactive | inactive | inactive | inactive | inactive
CCOC(=O)C1(c2ccccc2)CCCN(C)CC1 (centres undefined) | inactive |  |  |  |  | inactive | inactive | inactive | inactive | inactive | inactive | inactive | inactive | inactive | inactive | inactive | inactive | inactive | inactive | inactive
COc1cc([C@@H]2c3cc4c(cc3[C@H](O)[C@H]3COC(=O)[C@H]23)OCO4)cc(OC)c1OC | inactive |  | inactive | inactive | inactive |  |  |  |  |  |  |  |  |  |  |  |  |  |  | 
O=c1c2ccccc2[se]n1-c1ccccc1 | 29.8 µM (active) |  |  |  |  | inactive |  |  |  | inactive | inactive |  | inactive | inactive | inactive |  | inactive | inactive | 26.6 µM (active) | inactive
COc1ccc(C)cc1N | inactive |  | inactive | inactive | inactive |  |  |  |  |  |  |  |  |  |  |  |  |  |  | 
C[C@@H]1[C@@H]2Cc3ccc(O)cc3[C@@]1(C)CCN2CCc1ccccc1 | inactive | 8.53 µM (active) |  |  |  | inactive | inactive | inactive | inactive | inactive | inactive | inactive | inactive | inactive | inactive | inactive | inactive | inactive | inactive | inactive
C[C@]12CC[C@H]3[C@@H](CCC4=CC(=O)CC[C@@]43C)[C@@H]1CC[C@H]2O | inactive | inactive |  |  |  | inactive | inactive | inactive | inactive | inactive | inactive | inactive | inactive | inactive | inactive | inactive | inactive | inactive | inactive | inactive
